Shown are actives, neighbours in structure and some others; about 0.43% of the full set was active somewhere.
GLA inh pH 4.5 – blocks human alpha-galactosidase A at pH 4.5 | P06280 | purified enzyme, 4-MU-alpha-Gal fluorescence, pH 4.5 | activity change, negative = inhibition, % at 105 µM | 230,000 tested, under 10 active | AID 1467;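 also: 0% = full activity with enzyme and -100% = basal without enzyme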
GLA spleen mod – inhibits or activates alpha-galactosidase in human spleen homogenate; hit rate 0.008% among 240,000; human spleen homogenate, 4MU-alpha-Gal fluorescence, 40 min; Potency, µM (titrated, usually from 80 µM), for the others: top-dose activity change, negative = inhibition, hits mostly inhibitors;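 also: potency is read from the fitted curve at half-maximal effect; 0% = enzyme with vehicle and -100% = no enzyme basal signal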
Target sequence (P06280 32-429 limits assumed): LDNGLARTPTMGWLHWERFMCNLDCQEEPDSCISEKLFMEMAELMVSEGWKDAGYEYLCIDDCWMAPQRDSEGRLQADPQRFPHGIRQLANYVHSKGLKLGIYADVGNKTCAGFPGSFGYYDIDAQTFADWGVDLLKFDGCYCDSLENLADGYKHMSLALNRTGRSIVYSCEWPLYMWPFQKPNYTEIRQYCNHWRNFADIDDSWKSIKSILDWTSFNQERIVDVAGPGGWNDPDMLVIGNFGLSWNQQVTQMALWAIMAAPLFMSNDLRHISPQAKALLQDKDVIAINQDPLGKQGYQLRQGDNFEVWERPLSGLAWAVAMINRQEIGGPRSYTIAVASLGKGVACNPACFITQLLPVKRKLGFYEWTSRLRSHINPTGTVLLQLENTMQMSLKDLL
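Human spleen homogenate (1 ug) as enzyme source, 4-methylumbelliferyl-alpha-D-galactopyranoside 1 mM final, citrate/phosphate pH 5.0 with 0.01% Tween-20. Compounds 40 min at 37C, NaOH/glycine stop; fluorescence Ex 365/Em 440, Hill-fit AC50.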
N370S GC mod – inhibitors or activators of N370S glucocerebrosidase for Gaucher disease. P04062. N370S GC spleen homogenate, 4MU-glucoside fluorescence. Potency, µM (top dose mostly 59.4 µM), inactives show at the top dose activity change, negative = inhibition, hits mostly inhibitors. hit rate 0.092% among 330,000. AID 2101;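 also: potency is read from the fitted curve at half-maximal effect; 0% = full enzyme activity and -100% = no enzyme basal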
GAA inh – blocks human lysosomal alpha-glucosidase. Potency, µM (highest dose often 76.9 µM), for the others: top-dose activity change, negative = inhibition, most hits filed as inhibitors. purified human GAA, 4-MU-alpha-glucoside fluorescence. AID 1466. hit rate 0.005% among 200,000. P10253;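 also: potency is read from the fitted curve at half-maximal effect; plate controls were uninhibited enzyme wells for no effect and no-enzyme background for full effect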
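Human enzyme at 4 nM with 400 uM 4-methylumbelliferyl-alpha-D-pyranoside, citrate/phosphate buffer pH 5.0, 0.005% Tween-20, 20 min at room temperature. Compounds up to 77 uM. 4-MU fluorescence (Ex 365/Em 440) read after NaOH/glycine stop; AC50 from Hill fit.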
GAA glycogen – inhibitors or activators of human alpha-glucosidase glycogen cleavage; AID 2100; P10253; hit rate 0.38% among 300,000; recombinant GAA, glycogen substrate, Amplex Red glucose oxidase fluorescence; Potency, µM (top dose mostly 76.4 µM), for the others: at the highest dose activity change, negative = inhibition, actives largely listed as inhibitors;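 also: potency is read from the fitted curve at half-maximal effect; 0% = full enzyme reaction and -100% = no-enzyme basal signal; the screen sought inhibitors and activators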
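Recombinant enzyme (4 nM final) with compounds titrated up to 77 uM and bovine liver glycogen (30 ug) in citrate pH 5.0, 0.01% Tween-20, 37 C 40 min. Released glucose detected by Amplex Red/glucose oxidase (Ex 573/Em 610); AC50 from Hill fits.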
GAA spleen mod – lysosomal alpha-glucosidase (human) modulation; human spleen homogenate, 4-MU-alpha-glucoside fluorescence; Potency, µM (series often up to 79.9 µM), for inactives: at the highest dose activity change, negative = inhibition, usual class: inhibitors; hit rate 0.006% among 240,000; AID 2112;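 also: potency is read from the fitted curve at half-maximal effect; 0% = enzyme with vehicle and -100% = no enzyme basal signal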
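Human spleen homogenate (1 ug) incubated with compounds and 1 mM 4-methylumbelliferyl-alpha-D-glucopyranoside in pH 5.0 citrate/phosphate buffer, 37 C, 40 min. Stopped at pH 10; 4-MU fluorescence (Ex 365/Em 440 nm); AC50 by Hill fit.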
* hit, by the source's call; ? = inconclusive; . = no result given; ! = not active in a repeat; [ ] = remark or other dose. Calls follow the shape of the dose curve; as a rule, active = well fitted curve in the direction sought with a large enough effect; inconclusive = small, poorly fitted or top-dose-only effect, or another doubt; inactive = no such curve, though single readings can be large; an effect the other way counts as inactive or inconclusive.

SMILES	GLA inh pH 4.5	GLA spleen mod	N370S GC mod	GAA inh	GAA glycogen	GAA spleen mod
O=C1NN(c2ccccc2)C(=O)/C1=C\c1cccc(OC(=O)c2cccs2)c1	-2	5%	.	-1%	20µM*	-10%
COC(=O)c1cc(NCc2cccs2)ccc1N1CCOCC1	-8	4%	1%	-9%	?	8%
COc1ccc(C(=O)NNC(=S)NC(=O)c2cccnc2)cc1	-2	1%	-12%	4%	40µM*	-3%
C=CC[C@@H]1C=C[C@@H](O/N=C\[C@@H](OC)[C@H](C)/C=C\CC(=O)OC)[C@@H](CO)O1	.	8%[17.5 µM]	5%[12.8 µM]	.	.	-4%[17.4 µM]
O=c1c(-c2ccc(O)cc2)coc2cc(O)cc(O)c12	-8	7%	16µM*!	.	-3%	-7%
Cc1c(NC(=O)OCCNC(=O)Nc2ccccc2)sc(=S)n1C	-8	5%	?	-11%	?	13%
Oc1ccc(-c2nc3ccccn3c2NCc2ccco2)cc1	-2	3%	?	2%	14µM*	3%
Cc1ccc(CNC(=O)Cc2cccs2)cc1	-12	5%	4%	-5%	2%	-13%
Cc1ccc(N2C(=O)CC(N3CCN(c4ccccn4)CC3)C2=O)cc1 (stereo not given)	5	-5%	-7%	9%	8%	0%
C=C[C@H]1CCC=C2C(=O)CCC[C@@H]21	-7	3%	7%	.	.	-1%
S=C(Nc1ccccc1)N1CCC(C2CCN(C(=S)Nc3ccccc3)CC2)CC1	-11	5%	6%	0%	-8%	0%
COc1ccc(NC(=S)NNC(=O)Cn2nc([N+](=O)[O-])cc2C)cc1	0	3%	1%	-6%	14µM*	3%
COc1cc(O)c2c(c1)oc(=O)c1c3cc(O)c(O)cc3oc21	.	1%	-23%	.	.	-10%
COCCn1c(NC(=S)NC(=O)C23CC4CC(CC(C4)C2)C3)cc(=O)[nH]c1=O	-4	2%	0%	.	-4%	6%
O=C(C1=C[C@@H](c2ccc(C(F)(F)F)cc2)C[C@@H](OCc2ccc(CO)cc2)O1)N1CCN(Cc2ccccc2)CC1	-5	2%	13µM*	.	2%	1%
COCCN(CCOC)c1nc(C)nc2c1nc(-c1ccccc1)n2CCN1CCCC1	-1	8%	4%	.	.	-1%
CCOC(=O)c1c(C)[nH]c2c1cc(O)c1ccccc12	-22	3%	-7%	0%	16µM*	-1%
O=C(N/N=C/c1ccc(O)cc1)c1cccc(N/N=C/c2ccc(O)cc2)c1	-6	-2%	-20%	-14%	25µM*	-3%
CC(=O)OC[C@@H]1O[C@@H](O/N=C2/C[C@@H](O)[C@@H](O)[C@@H]3[C@@H]4C(=O)N(C5CCCCC5)C(=O)[C@H]4CC[C@H]23)[C@H](OC(C)=O)[C@H](OC(C)=O)[C@@H]1OC(C)=O	.	-7%[17.5 µM]	12%[12.8 µM]	.	.	0%[17.4 µM]
CC1=Nc2ccccc2N=C(N)C1c1ccccc1 (stereo not given)	3	9%	-6%	3%	16µM*	5%
CC(C)(C)NC(=S)Nc1ccc(Br)cc1	-11	-4%	7%	-14%	-12%	-4%
O=C1OC(C2=CCCCC2)=NC12CC2	.	-9%[17.5 µM]	1%[12.8 µM]	.	.	2%[17.4 µM]
COc1cc(OC)c2c(c1C(CCN1CCOCC1)c1ccc(N(C)C)cc1)OC(=O)CC2c1ccc(N(C)C)cc1 (stereo not given)	-2	4%	10µM*	.	1%	-7%
COc1ccc(/C=N/Nc2nonc2N)c(OC)c1	-2	-11%	-19%	-2%	35µM*	3%
CNNC(=S)Nc1cccc(C(F)(F)F)c1	-10	4%	11%	-1%	-29%	0%
CCOC(=O)C1=C(C)NC(SCc2cc(=O)[nH][nH]2)=C(C#N)C1c1cccs1 (stereo not given)	-13	-10%	-7%	-12%	31µM*	-20%
CC1CC=CC2C1C(=O)N(Cc1ccccc1)C2c1ccc(-c2cc3ccccc3s2)cc1F (stereo not given)	.	3%	-5%	.	.	4%
Cc1cccc(NC(=S)NNC(=O)c2nn(C)cc2Cl)c1	1	7%	10%	-9%	?	-2%
